Measurements as given in PubChem BioAssay (NCI).
Compounds without any hit were thinned out: in the full panel of roughly 83,000, 20% have a hit.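 Activity criterion: percent growth below 10, measured after cells in 96-well plates were exposed to a single compound concentration for 48 hours.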 Activity calls are given as the source filed them.

These molecules were tested on OVCAR-3 ovarian (assay: NCI-60 one-dose screen, 48 h (100 = growth as untreated, 0 = no growth, -100 = all killed)). Settings: 10 µM unless noted.

| SMILES | growth |
| --- | --- |
| Cc1ccc(Cc2cnc(NC(=O)/C=C/c3cccc(C)c3)s2)cc1 | -41.4% (active) |
| CC1(C)[C@@H](O)CC[C@]2(C)[C@H]3CC[C@@H]4[C@H]5[C@H](C(=O)/C=C/c6ccc(C(F)(F)F)cc6)CC[C@]5(CO)CC[C@@]4(C)[C@]3(C)CC[C@@H]12 | 51.8% (inactive) |
| COc1cc2ncnc(Nc3ccc(OCc4cccc(F)c4)c(Cl)c3)c2cc1NC(=O)C1CCCC1 | 77.9% (inactive) |
| C=C(C)[C@@H]1CC[C@]2(c3nnc(-c4ccncc4)o3)CC[C@]3(C)[C@H](CC[C@@H]4[C@@]5(C)CCC(=O)NC(C)(C)[C@@H]5CC[C@]43C)[C@@H]12 | 44.6% (inactive) |
| CCc1cccc(CC)c1NC(=O)c1sc2nc3c(cc2c1N)CCCC3 | 54.6% (inactive) |
| CCc1ccccc1NC(=O)c1sc2nc3c(cc2c1N)CCCC3 | 23.8% (inactive) |
| O=Cc1nc2ccccc2[nH]1 | 111% (inactive) |
| C[C@@H]1CCCCCCCCC[C@H](O)C(=O)C[C@@H](SC[C@@H](O)C(=O)O)C(=O)O1 | 107% (inactive) |
| C=C(C)[C@@H]1CC[C@]2(C(=O)N3CCN(CC)CC3)CC[C@]3(C)[C@H](CC[C@@H]4[C@@](C)(CCC(=O)N5CCN(CC)CC5)[C@H](C(=C)C)CC[C@]43C)[C@@H]12 | 60.5% (inactive) |
| Brc1ccc(Cn2nnnc2-c2ccn(-c3ccccc3)n2)cc1 | 86.8% (inactive) |
| CCCCN1CCCCn2c1nc1c2c(=O)n(C)c(=O)n1C | 102% (inactive) |
| CCCCC[C@H]1CC=C2C(=O)C=C[C@@H]2CC=CCCCC(=O)O[C@@H](CCCCC)CC=C2C(=O)C=C[C@@H]2CC=CCCCC(=O)O[C@@H](CCCCC)CC=C2C(=O)C=C[C@@H]2CC=CCCCC(=O)O1 | -54.2% [8.75 µM] (active) |
| CC(C)=CCC[C@](C)(O)[C@H]1CC[C@]2(C)[C@@H]1CC[C@@H]1[C@@]3(C)C/C(=C/c4cccc([N+](=O)[O-])c4)C(=O)C(C)(C)[C@@H]3CC[C@]12C | 89.7% (inactive) |
| Cn1cc(-c2csc(-c3cn(CCNC(=O)OC(C)(C)C)c4ccc(F)cc34)n2)c2cccnc21 | 75.5% (inactive) |
| CN1CCN(CCOc2ccc(-c3cnc4c(-c5ccccc5F)cnn4c3)cc2)CC1 | 20.3% (inactive) |
| Cc1cc(N2CCCCC2)nc(N(CCCNc2ccnc3cc(Cl)ccc23)Cc2ccco2)n1 | 21% (inactive) |
| Brc1ccc2c(c1)c(-c1nc(-c3c[nH]c4ncccc34)cs1)cn2CCCN1CCCCC1 | -64.3% (active) |
| NC1=C(C/C(N)=N\O)C(c2ccccc2Cl)c2c(ccc3ccccc23)O1 (stereo not given) | 77.9% (inactive) |
| O=C1Nc2ccccc2/C1=C/c1cn(CCCn2c3ccccc3c(=O)c3ccccc32)c2ccccc12 | 84.9% (inactive) |
| COC(=O)[C@]12CC[C@@H](C)[C@H](C)[C@@H]1C1=CC[C@@H]3[C@@]4(C)C(c5ncon5)=C[C@@](C)(CO)C4=CC[C@@]3(C)[C@]1(C)CC2 | -86.8% (active) |
| c1ccc(CN2C(c3ccccc3)=Nc3ccccc3C2c2c[nH]c3ccccc23)cc1 (stereo not given) | 57.6% (inactive) |
| CC1(C)NCCC[C@]2(C)[C@H]3CC[C@@H]4[C@H]5[C@H](C(=O)/C=C/c6ccccn6)CC[C@]5(CO)CC[C@@]4(C)[C@]3(C)CC[C@@H]12 | 40.9% (inactive) |
| Cc1cccc(C)c1NCc1nc(-c2ccccc2)n[nH]1 | 113% (inactive) |
| COc1cccc(-c2nn(-c3ccccc3)cc2-c2ccnc(NCCNS(=O)(=O)c3cccc(F)c3)c2)c1 | 40.4% (inactive) |
| N#C/C(=C\c1ccc(-c2ccc(Cl)cc2)o1)c1nc(-c2ccco2)cs1 | 106% (inactive) |
| COc1cc(-c2cc3cc(O)ccc3oc2=O)cc(OC)c1OC | 114% (inactive) |

What follows are molecules tested on HS 578T breast in the same assay as above. Settings: 10 µM unless noted.

| SMILES | growth |
| --- | --- |
| COc1cc(-c2cc3ncccc3c3nc(OCCN(C)C)c4cccnc4c23)cc(OC)c1OC | 14.4% (inactive) |
| CN(C)CCCC1(c2ccc(F)cc2)OCc2cc(-c3ccc(C(F)(F)F)nc3)ccc21 (stereo not given) | 61.9% (inactive) |
| Cn1cc(-c2csc(-c3cn(CCNC(=O)OC(C)(C)C)c4ccccc34)n2)c2cccnc21 | 82.1% (inactive) |
| N#CC1=C(N)Oc2c(c(N)nn2-c2ccccc2)C1c1ccc(Cl)cc1Cl (stereo not given) | 101% (inactive) |
| CCN1CCN(C(=O)[C@]23CC[C@@H](C)[C@H](C)[C@H]2C2=CC[C@@H]4[C@@]5(C)C/C(=C/c6cccc(OC)c6OC)C(=O)C(C)(C)[C@@H]5CC[C@@]4(C)[C@]2(C)CC3)CC1 | 67.6% (inactive) |
| Cc1csc(Nc2nc(-c3ccc(Cl)cc3)nc(C(Cl)(Cl)Cl)n2)n1 | 101% (inactive) |
| COc1ccc(/C=C(\C#N)c2cc3ccccc3n2S(C)(=O)=O)cc1 | 95.6% (inactive) |
| Cc1cc(Cl)c2c(N(C)C)cccc2n1 | 136% (inactive) |
| O=C1c2ccccc2NC(c2cn(-c3ccccc3)nc2-c2cccs2)N1Cc1ccccc1 (stereo not given) | 94.3% (inactive) |
| COCCNC1=C(Cl)C(=O)c2ccccc2C1=O | 105% (inactive) |
| Oc1ccc(Nc2ccccc2)cc1 | 105% (inactive) |
| COC(=O)[C@]12CC[C@@H](C)[C@H](C)[C@@H]1C1=CC[C@@H]3[C@@]4(C)C[C@@H](OC(C)=O)[C@H](OC(C)=O)[C@@](C)(COC(C)=O)[C@@H]4[C@H](O)C[C@@]3(C)[C@]1(C)CC2 | 35.9% (inactive) |
| Cc1c(C)c2c(c(C)c1NC(=O)CCCCCCC(=O)O)CCC(C)(CCCC(C)CCCC(C)CCCC(C)C)O2 (stereo not given) | 101% (inactive) |
| Cc1ccc(Cc2cnc(NC(=O)/C=C/c3cccc(C)c3)s2)cc1 | 6.83% (active) |
| CC1(C)[C@@H](O)CC[C@]2(C)[C@H]3CC[C@@H]4[C@H]5[C@H](C(=O)/C=C/c6ccc(C(F)(F)F)cc6)CC[C@]5(CO)CC[C@@]4(C)[C@]3(C)CC[C@@H]12 | 59.6% (inactive) |
| COc1cc2ncnc(Nc3ccc(OCc4cccc(F)c4)c(Cl)c3)c2cc1NC(=O)C1CCCC1 | 91.8% (inactive) |
| C=C(C)[C@@H]1CC[C@]2(c3nnc(-c4ccncc4)o3)CC[C@]3(C)[C@H](CC[C@@H]4[C@@]5(C)CCC(=O)NC(C)(C)[C@@H]5CC[C@]43C)[C@@H]12 | 95.8% (inactive) |
| CCc1cccc(CC)c1NC(=O)c1sc2nc3c(cc2c1N)CCCC3 | 65.2% (inactive) |
| CCc1ccccc1NC(=O)c1sc2nc3c(cc2c1N)CCCC3 | 29.9% (inactive) |
| O=Cc1nc2ccccc2[nH]1 | 95.4% (inactive) |

| SMILES | growth |
| --- | --- |
| C[C@@H]1CCCCCCCCC[C@H](O)C(=O)C[C@@H](SC[C@@H](O)C(=O)O)C(=O)O1 | 113% (inactive) |
| C=C(C)[C@@H]1CC[C@]2(C(=O)N3CCN(CC)CC3)CC[C@]3(C)[C@H](CC[C@@H]4[C@@](C)(CCC(=O)N5CCN(CC)CC5)[C@H](C(=C)C)CC[C@]43C)[C@@H]12 | 80.8% (inactive) |
| Brc1ccc(Cn2nnnc2-c2ccn(-c3ccccc3)n2)cc1 | 77.7% (inactive) |
| CCCCN1CCCCn2c1nc1c2c(=O)n(C)c(=O)n1C | 100% (inactive) |
| CCCCC[C@H]1CC=C2C(=O)C=C[C@@H]2CC=CCCCC(=O)O[C@@H](CCCCC)CC=C2C(=O)C=C[C@@H]2CC=CCCCC(=O)O[C@@H](CCCCC)CC=C2C(=O)C=C[C@@H]2CC=CCCCC(=O)O1 | 40.2% [8.75 µM] (inactive) |
| CC(C)=CCC[C@](C)(O)[C@H]1CC[C@]2(C)[C@@H]1CC[C@@H]1[C@@]3(C)C/C(=C/c4cccc([N+](=O)[O-])c4)C(=O)C(C)(C)[C@@H]3CC[C@]12C | 93.3% (inactive) |
| Cn1cc(-c2csc(-c3cn(CCNC(=O)OC(C)(C)C)c4ccc(F)cc34)n2)c2cccnc21 | 84.3% (inactive) |
| CN1CCN(CCOc2ccc(-c3cnc4c(-c5ccccc5F)cnn4c3)cc2)CC1 | 76.9% (inactive) |
| Cc1cc(N2CCCCC2)nc(N(CCCNc2ccnc3cc(Cl)ccc23)Cc2ccco2)n1 | 61.3% (inactive) |
| Brc1ccc2c(c1)c(-c1nc(-c3c[nH]c4ncccc34)cs1)cn2CCCN1CCCCC1 | 52.1% (inactive) |
| NC1=C(C/C(N)=N\O)C(c2ccccc2Cl)c2c(ccc3ccccc23)O1 (stereo not given) | 83.9% (inactive) |
| O=C1Nc2ccccc2/C1=C/c1cn(CCCn2c3ccccc3c(=O)c3ccccc32)c2ccccc12 | 85.2% (inactive) |
| COC(=O)[C@]12CC[C@@H](C)[C@H](C)[C@@H]1C1=CC[C@@H]3[C@@]4(C)C(c5ncon5)=C[C@@](C)(CO)C4=CC[C@@]3(C)[C@]1(C)CC2 | 12.5% (inactive) |
| c1ccc(CN2C(c3ccccc3)=Nc3ccccc3C2c2c[nH]c3ccccc23)cc1 (stereo not given) | 52.3% (inactive) |
| CC1(C)NCCC[C@]2(C)[C@H]3CC[C@@H]4[C@H]5[C@H](C(=O)/C=C/c6ccccn6)CC[C@]5(CO)CC[C@@]4(C)[C@]3(C)CC[C@@H]12 | 70.8% (inactive) |
| Cc1cccc(C)c1NCc1nc(-c2ccccc2)n[nH]1 | 108% (inactive) |
| COc1cccc(-c2nn(-c3ccccc3)cc2-c2ccnc(NCCNS(=O)(=O)c3cccc(F)c3)c2)c1 | 40.2% (inactive) |
| N#C/C(=C\c1ccc(-c2ccc(Cl)cc2)o1)c1nc(-c2ccco2)cs1 | 102% (inactive) |
| COc1cc(-c2cc3cc(O)ccc3oc2=O)cc(OC)c1OC | 81.6% (inactive) |
